Screens deposited in PubChem BioAssay by National Center for Advancing Translational Sciences (NCATS).
Rows were chosen to be rich in hits. Some 1.9% of all compounds tested hit in one or more screens of this group.
FUS yeast rescue: rescues growth of FUS-expressing yeast; 390,000 tested, 0.24% active; Potency, µM (top dose mostly 76.6 µM), most hits filed as activators; S. cerevisiae FUS-expressing, growth rescue, OD600, 24 h;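 further: potency means the concentration at half of the fitted maximal effect; plate controls were DMSO vehicle for no effect and reference control for full effect; nearly all actives have a fitted effect of over 55% in size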
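FUS-expressing yeast, raffinose-pregrown, induced in 2% galactose minimal medium at OD 0.005; compounds in a dilution series, 24hr at 30C. Growth restoration read as absorbance at 600 nm. CP55940 positive control, DMSO negative.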
PTHR1 ag: PTHR1 (human) receptor agonism; HEK293 GP2 PTHR1 cells, GloSensor cAMP luminescence, 1 h; Potency, µM (titrated, usually from 115 µM), for the others: at the highest dose activation, usual class: activators; 410,000 tested, 0.075% active; further: potency means the concentration at half of the fitted maximal effect; nearly all actives have a fitted effect of over 55% in size
Target sequence (Q03431 whole entry, looked up): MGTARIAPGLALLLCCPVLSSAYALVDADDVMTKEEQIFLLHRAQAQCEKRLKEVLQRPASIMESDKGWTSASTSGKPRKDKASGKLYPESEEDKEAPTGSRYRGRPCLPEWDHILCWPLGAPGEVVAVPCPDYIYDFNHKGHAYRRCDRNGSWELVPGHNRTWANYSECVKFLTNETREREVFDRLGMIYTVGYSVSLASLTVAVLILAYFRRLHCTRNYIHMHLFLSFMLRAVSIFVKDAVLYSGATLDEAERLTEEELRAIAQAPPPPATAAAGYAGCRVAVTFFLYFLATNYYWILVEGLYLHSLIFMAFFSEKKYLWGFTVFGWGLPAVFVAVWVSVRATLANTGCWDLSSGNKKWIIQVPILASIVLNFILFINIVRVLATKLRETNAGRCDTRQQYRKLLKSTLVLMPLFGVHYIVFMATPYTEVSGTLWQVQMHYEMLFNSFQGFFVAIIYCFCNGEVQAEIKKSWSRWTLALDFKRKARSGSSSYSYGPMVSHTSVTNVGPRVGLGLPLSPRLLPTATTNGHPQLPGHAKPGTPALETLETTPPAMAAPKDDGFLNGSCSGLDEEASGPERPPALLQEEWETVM
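HEK-293-derived GP2 cells expressing PTHR1 and a GloSensor cAMP reporter, 3,000/well, plated overnight, given luciferin plus IBMX (each 0.5 mM as added) for 1 h at 37 °C, then compound for 1 h at 37 °C. Luminescence was read after 15 min at room temperature.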
Abeta rescue: restores growth of yeast expressing A-beta42 peptide | AID 1347071 | 410,000 tested, 0.063% active | Potency, µM (doses to about 46.1 µM), hits mostly activators | yeast expressing A-beta42, growth rescue, OD600, 48 h; response scale: 0% DMSO, 100% iron-clioquinol control; further: potency means the concentration at half of the fitted maximal effect; nearly all actives have a fitted effect of over 55% in size
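Yeast growth medium received pinned compounds, then yeast cells expressing toxic A-beta were added; plates incubated at 30 C for 48 hr. Growth read as absorbance at 600 nm, normalized to DMSO and equimolar FeCl3 plus clioquinol controls.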
TDP43 rescue: inhibitors of TDP-43 toxicity in yeast | TDP-43 expressing yeast growth rescue, BacTiter-Glo, 24 h | Potency, µM (doses to about 46.1 µM), without a hit: at the top dose growth rescue (activation), usual class: activators | 410,000 tested, 1.8% active; further: potency means the concentration at half of the fitted maximal effect; % of control where 0% means no effect; nearly all actives have a fitted effect of over 50% in size
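Yeast cells expressing TDP-43 under galactose induction are exposed to compounds for 24 hr at 30 deg C. BacTiter-Glo luminescence measures growth, so protective compounds score as activators.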
LDHA inh: blocks human lactate dehydrogenase A | 480,000 tested, 0.15% active | purified LDHA, NADH/diaphorase-resazurin fluorescence; stronger effect = lower value | AID 1347041 | activity change, % (values are at about 110 or 230 µM); in the data active means activity change below about -30%; inconclusive means mostly about -25% to -30%;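 further: plate controls were DMSO wells for no effect and wells without enzyme for full effect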
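Remaining NADH was detected by diaphorase (0.133 mg/mL) converting 37 µM resazurin to fluorescent resorufin, read at 0 and 20 minutes. The preceding 5-minute room-temperature reaction used 2 nM LDHA, 0.2 mM sodium pyruvate and 0.06 mM NADH at pH 7.4.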
aSyn yeast inh: alpha-synuclein toxicity inhibition in yeast | Yeast expressing alpha-synuclein, growth rescue, BacTiter-Glo, 24 h | Potency, µM (series often up to 46.1 µM), inactives show at the highest dose growth rescue (activation), actives largely listed as activators | 370,000 tested, 0.14% active | AID 652106; further: potency means the concentration at half of the fitted maximal effect; % of control where 0% means no effect; nearly all actives have a fitted effect of over 65% in size
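Galactose-induced alpha-syn yeast (OD600=0.02, raffinose-pregrown) + pinned cpd, 24 hr, 30 deg C; growth by BacTiter-Glo luminescence. Growth restoration scores as activation.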
Active calls of the source: *; i = inactive; ? = inconclusive; . = no result shown. Unless noted, the call rests on the fitted dose curve; in most records, active means well fitted curve in the direction sought with a large enough effect; inconclusive means small, poorly fitted or top-dose-only effect, or another doubt; inactive means no such curve, though single readings can be large; an effect the other way counts as inactive or inconclusive.

SMILES | FUS yeast rescue | PTHR1 ag | Abeta rescue | TDP43 rescue | LDHA inh | aSyn yeast inh
COc1cc(OC)c2c(C)c(CC(=O)NC3CCCCCCC3)c(=O)oc2c1 | . | . | . | . | -11.9 | .
CC(Sc1nnc(-c2ccco2)n1-c1ccccc1)C(=O)Nc1ccc(Cl)cn1 (stereo not given) | . | . | . | . | 16.3 | .
O=C(NCC(c1cccs1)N1CCOCC1)c1cc(=O)c2ccccc2o1 (stereo not given) | . | . | . | . | 6.1 | .
COc1ccc(C(=O)O/N=C(\C)c2cnccn2)cc1 | i | -23.9% | i | 17.8µM* | -12.3 | 7.8%
COc1ccc(CN2C(=O)c3ccccc3C2c2nnnn2Cc2ccccc2)cc1 (stereo not given) | i | -21.6% | i | ? | 3.1 | 5.9%
CC(C)OC(=O)Cn1c(C2CC(=O)N(Cc3ccc(F)cc3)C2)nc2ccccc21 (stereo not given) | . | . | . | . | -0.8 | .
O=C(O)c1ccc(/C=C2\COc3ccccc3C2=O)cc1 | i | -95.9% | i | 11.2µM* | -2.4 | ?
C/C(=C\c1ccccc1)C(=O)Nc1ccccc1C(C)C | . | . | . | . | 10.9 | .
CC1CCc2sc3nc(NCc4ccco4)n4ncnc4c3c2C1 (stereo not given) | i | i | i | 25.1µM* | -0.2 | 0.0%
COc1ccc2cc(C(=O)N3CCN(S(=O)(=O)c4ccc(C)cc4C)CC3)c(C)nc2c1 | . | . | . | . | -2.7 | .
O=C(CCS(=O)(=O)c1ccc(F)cc1)Nc1ccccc1-c1ccccc1 | . | . | . | . | -1.3 | .
Cc1ccc(S(=O)(=O)N(Cc2ccc(C#N)cc2)c2nc3nc(C)cc(C)n3n2)cc1 | . | . | . | . | 6.3 | .
CCc1nc2nc(C)cc(Nc3cc(C)ccc3C)n2n1 | i | i | i | 20µM* | 0.5 | .
COc1ccc(CNC(=O)C2(C)Cc3c(-c4ccc(C(N)=O)cc4)ccnc3O2)cc1OC (stereo not given) | i | -37.3% | i | 7.9% | -5.4 | 1.7%
CCCCCCCCN1C(=O)[C@H](CC(=O)NCc2ccc(OC)c(OC)c2)C[C@@]2(C(=O)OC)CCCCC=C12 | ? | i | i | 20µM* | 6.6 | 16.9%
COc1ccccc1N1CCN(C(=O)Nc2ccc([N+](=O)[O-])cc2)CC1 | i | i | i | 14.1µM* | -10.8 | 6.1%
CSc1ccccc1NC(=O)/C=C/c1ccc(F)cc1 | . | . | . | . | -1.5 | .
Cc1ccc(F)c(NC(=O)CCNC(=O)c2cccs2)c1 | . | . | . | . | -0.6 | .
O=C(CSc1ccc(-c2ccc(Cl)cc2)nn1)N1CCCc2ccccc21 | . | -39.5% | i | 20µM* | -4.5 | 12.4%
Cc1ccc(Nc2ccc(C(=O)O)cc2[N+](=O)[O-])cc1 | i | i | i | 2.82µM* | -3.6 | 1.2%
CCOc1ccc2c(-c3cc4cccc(OC)c4oc3=O)cc(=O)oc2c1 | . | . | . | . | 6.3 | .
O=C(NC1CC1)C1=C[C@@H](c2csc3ccccc23)C[C@@H](OCc2ccc(CO)cc2)O1 | ? | i | i | 14.1µM* | -3.2 | 28.8%
O=C(O)c1ccc(N2C(=O)CSC2=S)cc1 | i | -18.6% | i | ? | -0.4 | 10µM*
O=C(Cn1c2ncccc2c(=O)n1-c1ccccc1)NCc1ccccc1 | i | i | i | 12.6µM* | -4.7 | .
Cc1ccc(SC(C)C(=O)N2CCCC2)cc1 (stereo not given) | i | i | i | -14.7% | -0.9 | -1.6%
SMILES | FUS yeast rescue | PTHR1 ag | Abeta rescue | TDP43 rescue | LDHA inh | aSyn yeast inh
COC(=O)c1ccc2[nH]c(C3(O)CCCCC3)c(C)c2c1 | i | -47.5% | i | 17.8µM* | -0.7 | -12.0%
COc1ccccc1C(=O)NC(=O)COC(=O)Cc1n[nH]c(=O)c2ccccc12 | i | 50.1µM* | i | -0.1% | 0.0 | -3.5%
Cc1ccc(C(=O)/C=C/c2cccc(OC(C)C(=O)O)c2)o1 (stereo not given) | . | . | . | . | 10.8 | .
Cc1ccc2c(c1)-c1cc(C)nn1C(c1sccc1C)N2 (stereo not given) | i | i | i | ? | 3.2 | -16.0%
O=C(NCCc1ccccc1)c1cnc2sc(N3CCOCC3)nn2c1=O | i | -18.4% | i | -7.7% | -2.3 | .
Oc1ccc(C=NN=C2c3ccccc3-c3ccccc32)c(O)c1 | . | -42.6% | i | 11.2µM* | -1.9 | -34.8%
CCN(CC)S(=O)(=O)c1cc(NS(=O)(=O)c2ccc(C)cc2C)ccc1C | . | . | . | . | 2.1 | .
CC(C)(C)OC(=O)[C@H](Cc1ccccc1)NC(=O)c1nc[nH]c1C(=O)NC1CCN(C(=O)OC(C)(C)C)CC1 | ? | -48.9% | i | 1.5% | 3.3 | -13.7%
CCCCC(=O)OC1=C(C(C)=O)N(Cc2ccccc2)S(=O)(=O)c2ccccc21 | i | i | i | ? | -4.5 | .
CCCCCN1C(C(=O)c2ccccc2)=C(OC(=O)CC)c2ccccc2S1(=O)=O | i | -5.9% | i | ? | 7.3 | .
CSc1nc(-c2ccccc2F)c(C#N)c(=O)n1C | i | -3.0% | i | 20µM* | 1.2 | -0.8%
Cc1oc2cc(OC(=O)c3ccco3)ccc2c(=O)c1-c1ccc(Br)cc1 | . | . | . | . | -34.1* | .
c1ccc2nc(N3CCN(Cc4ccc5c(c4)OCO5)CC3)cnc2c1 | i | -41.0% | i | 6.4% | -4.0 | 1.7%
COc1cc(C2NC(=O)c3ccccc3O2)cc(OC)c1OC (stereo not given) | i | -15.8% | i | 8.4% | -0.2 | -15.7%
Cc1ccc(Cl)cc1-n1ncc2c(NCCCc3ccccc3)ncnc21 | i | -38.6% | i | ? | -5.0 | .
O=c1c2sc(-c3ccccc3)cc2nc2n1CCC2 | i | -20.4% | i | 12.6µM* | -9.9 | ?
CC1CCN(c2nn3c(=O)c(C(=O)NCCc4ccccc4)cnc3s2)CC1 | i | -20.3% | i | 12.6µM* | -0.5 | .
COc1ccc(NS(=O)(=O)c2ccc(OC)c(OC)c2)cc1OC | i | i | i | 15.7% | -7.3 | -1.1%
CCc1cccc2c(C(=O)COC(=O)c3cc(S(=O)(=O)N4CCOCC4)ccc3F)c[nH]c12 | . | . | . | . | 8.3 | .
Cn1cc(Cl)c(/C(N)=N/OC(=O)c2ccccc2C(F)(F)F)n1 | i | -6.5% | i | 20µM* | -9.7 | 3.2%
COc1ccc(Nc2nc3ccccc3nc2NS(=O)(=O)c2ccc(C)cc2)cc1 | . | . | . | . | -7.1 | .
COc1ccc(C(=O)N2CCN(c3ccccc3OC)CC2)cc1 | i | 21.4% | i | ? | -4.2 | 10.4%
Cc1nnc(NC(=O)c2ccc(S(=O)(=O)N(C)Cc3ccccc3)cc2)o1 | i | i | ? | 17.8µM* | -4.7 | ?
COc1ccc(-c2nc3c(C(C)(C)C)cc(C(C)(C)C)c(O)c3o2)cc1OC | . | . | . | . | 18.0 | .
